Experiments:
Assay in all cases: PBM binding z-score (relative to random genomic background probes); higher = stronger binding; sequences stand for … in GC…GCGATTGACAGCGTAGAATGAAGG
[1] = test system: FXR:RXRa (NR concentration 270 nM, RXRa partner concentration 90 nM)
Procedure, shortened: (§1)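 Probes were double-stranded and carried 34-nt variable regions with direct-repeat seeds, single-nucleotide variants, half-site ablations and random human genomic background sequences, printed on custom Agilent 4×180K protein-binding microarrays. Arrays were incubated 1 h with ligand-free nuclear receptor dimers in PBS pH 7.4, 2% milk, 0.02% Triton X-100, 1 mM DTT, 0.2 mg/mL BSA and 0.4 mg/ml salmon testes DNA. Antibodies against each partner (one per run) detected binding, and scanned fluorescence was regression-normalized. Binding z-scores use the random background probes as reference.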

[2] = test system: LXRa:RXRa (NR concentration 270 nM, RXRa partner concentration 90 nM)
Procedure, shortened: as §1

[3] = test system: LXRa homodimer (NR concentration 270 nM)
Procedure, shortened: as §1

[4] = test system: LXRb:RXRa (NR concentration 270 nM, RXRa partner concentration 90 nM)
Procedure, shortened: as §1

[5] = test system: LXRb homodimer (NR concentration 270 nM)
Procedure, shortened: as §1

[6] = test system: PPARa:RXRa (NR concentration 270 nM, RXRa partner concentration 90 nM)
Procedure, shortened: as §1

[7] = test system: PPARg:RXRa (NR concentration 180 nM, RXRa partner concentration 90 nM)
Procedure, shortened: as §1

[8] = test system: PPARg:RXRa 270nM:90nM, anti-RXR (NR concentration 270 nM, RXRa partner concentration 90 nM)
Procedure, shortened: as §1

[9] = test system: PPARg:RXRa 30nM:10nM, anti-RXR (NR concentration 30 nM, RXRa partner concentration 10 nM)
Procedure, shortened: as §1

[10] = test system: PPARg:RXRa 90nM:30nM, anti-RXR (NR concentration 90 nM, RXRa partner concentration 30 nM)
Procedure, shortened: as §1

[11] = test system: PPARg:RXRa DBDmut IVT, anti-RXR (DBD mutation: RXRa K156A/R161A, NR concentration 270 nM, RXRa partner concentration 90 nM)
Procedure, shortened: as §1

[12] = test system: PPARg:RXRa IVT, anti-PPARg (NR concentration 270 nM, RXRa partner concentration 90 nM)
Procedure, shortened: as §1

[13] = test system: PPARg DBDmut:RXRa IVT, anti-PPARg (DBD mutation: PPARg1 K132A/R137A, NR concentration 270 nM, RXRa partner concentration 90 nM)
Procedure, shortened: as §1

[14] = test system: PPARg DBDmut IVT, anti-PPARg (DBD mutation: PPARg1 K132A/R137A, NR concentration 270 nM)
Procedure, shortened: as §1

[15] = test system: PPARg homodimer (NR concentration 180 nM)
Procedure, shortened: as §1

[16] = test system: PXR:RXRa (NR concentration 270 nM, RXRa partner concentration 90 nM)
Procedure, shortened: as §1

[17] = test system: PXR homodimer (NR concentration 270 nM)
Procedure, shortened: as §1

[18] = test system: RARa:RXR (NR concentration 270 nM, RXRa partner concentration 90 nM)
Procedure, shortened: as §1

[19] = test system: RARa homodimer (NR concentration 270 nM)
Procedure, shortened: as §1

[20] = test system: RARb:RXRa (NR concentration 270 nM, RXRa partner concentration 90 nM)
Procedure, shortened: as §1

Sequence	PBM binding z-score [1]	PBM binding z-score [2]	PBM binding z-score [3]	PBM binding z-score [4]	PBM binding z-score [5]	PBM binding z-score [6]	PBM binding z-score [7]	PBM binding z-score [8]	PBM binding z-score [9]	PBM binding z-score [10]	PBM binding z-score [11]	PBM binding z-score [12]	PBM binding z-score [13]	PBM binding z-score [14]	PBM binding z-score [15]	PBM binding z-score [16]	PBM binding z-score [17]	PBM binding z-score [18]	PBM binding z-score [19]	PBM binding z-score [20]
GCTGCTAGGTCAACTGATGATCAGCTAAAGCTCG	3.88	2.96	-0.334	2.02	0.0909	3.68	2.88	3.19	0.694	2.07	4.79	4.29	-0.231	0.333	1.28	1.34	-0.82	2.48	-0.292	4.25
GCAGACAGGTGAAACGCGGGTAACTCAGGGTGGC	0.0652	0.351	-0.771	-0.193	-1.11	0.839	0.342	-0.106	-0.712	-0.458	1.2	0.724	-0.459	-1.01	-0.647	-0.0302	-0.747	0.318	-0.909	0.691
CAAACTAAGTCACAGAGGTCAAAGTCCGTGCGTA	5.08	5.61	5.8	5.22	2.02	5.18	3.74	4.78	2.63	4.18	2.87	3.84	0.32	0.368	4.44	5.86	3.71	6.39	2.59	4.05
TCCTGTAGATCAGCAGGTTAAGAAAGCTGGCCAA	0.47	0.36	-0.398	0.304	-0.639	0.87	-0.289	1.6	2.43	1.83	1.6	-0.214	-0.0572	-0.0553	-0.125	0.286	-0.41	0.585	-0.442	0.219
GATACACGGTCAGCTAGAGGCCAGAGTATGGAAA	-0.145	-0.145	-0.281	-0.57	-0.753	-0.296	0.351	-0.323	-0.383	-0.205	-0.219	0.135	-0.178	-0.554	0.453	-0.394	-0.5	0.205	-0.0449	2.51
GGAACGAGGGCATTCGACTTGATAGCATGGCGAT	0.596	0.173	-0.634	-0.0929	-0.467	1.41	1.14	0.717	-0.0237	0.28	2.67	2.21	0.442	0.0396	-0.0413	0.499	0.283	-0.119	-0.012	1.6
CAGCCTAGGTAAGGGCCAGTATAGGAGGAACGTT	-0.618	-0.931	-0.62	-1.05	-1.17	-0.738	-0.026	-0.51	-0.469	-0.635	-0.707	-0.473	0.308	-0.484	0.0729	-0.698	-0.364	-0.562	-0.726	-0.0366
TAGCCAAGGTCATTGGGCCAGTATAGTACGCATC	7.45	5.57	1.49	4.67	0.952	5.95	6	5.57	2.47	3.59	2.26	4.14	1	0.266	2.22	4.33	1.15	4.03	0.395	5.01
CCTAGCAGGCCAATCTGGGTCAATCAAGGCTTGA	0.324	1.22	-0.656	0.742	-1.17	3.09	1.49	1.95	-0.105	1	3.86	4.7	-0.527	-1.3	0.323	0.743	-0.691	2.06	-0.918	1.31
TCTCGGAGGACACGAAGGTCAGGGCTTTCCAGAG	1.55	1.29	0.139	1.17	-0.91	2.13	0.576	1.75	2.15	1.9	1.37	0.884	-0.402	-1.18	1.07	1.89	0.452	2.52	-0.205	3.48
CAAACTAGGGCACAGAGGTCAAAGTCCGTGCGTA	5.59	5.41	5.74	4.88	1.2	5.71	7.92	6.9	4.71	6.59	7.7	7.94	4.77	2.72	4.24	6.12	8.42	6.5	1.61	4.41
GATACAGGGTCAAGGCCATAGTACGCGTATTGAT	6.45	4.12	0.059	3.75	0.018	5.51	6.08	5.45	2.63	4.43	2.5	4.05	0.702	-0.195	1.64	3.94	0.404	4.65	0.823	4.41
TAGCCTAGGTCAGATCGGGCCGGTATACGCTATA	1.49	0.768	-0.645	0.506	-0.232	1.27	0.615	0.655	-0.199	0.0642	0.592	1.34	-0.27	-0.214	0.114	0.345	-0.722	0.515	-0.746	2.98
AGAATGAGGTTACCAAAGATCGGGGAAACGCTTG	1.75	4.95	-0.394	2.39	-0.29	3.28	2.29	2.42	0.813	1.48	4.19	3.16	0.767	-0.00143	0.441	1.3	-0.247	1.86	-0.246	2.09
TGTCAAAGTTCAAAGGTACCGTAAGTATCCACAC	6.69	6.28	4.68	4.31	1.83	5.79	7.97	7.18	4.9	6.89	0.615	4.3	1.2	0.655	1.97	5.17	3.76	4.94	0.937	4.89
ACAGACAGGGGATGAAGGTAACTCAGGCTATCAT	0.0429	-0.217	-0.0262	0.454	0.563	0.414	0.8	-0.0093	-0.0639	-0.0825	-0.0159	0.23	0.918	0.962	0.411	0.126	0.556	-0.0712	0.0686	0.299
CAAACTAGGTCACCGGAAGGTCAAAGTGCGCATG	6.51	6.25	5.26	5.66	1.52	6.36	9.79	7.84	5.91	7.97	8.63	8.94	1.75	1.74	7.29	6.12	1.81	7.59	2.46	5.39
CAAACTAGGTCAAAGGTGAAAGTCGAGCCAACCA	6.6	5.02	0.751	4.52	0.619	7.19	13.3	10.7	12.4	13.5	8.83	8.9	5.06	3.41	4.11	4.59	0.25	7.31	1.09	4.41
AGAATGAGGTTACCAAAGATCAGGGATACGCTTG	1.93	5.68	0.0211	2.95	0.0562	3.28	2.84	2.6	1.03	1.77	3.77	3.44	1.54	0.614	0.494	1.38	-0.284	2.04	0.01	1.98
CGTCCAATGTCAGAGAGGTCAGTGAATGCCGAGT	2.31	2.29	1.37	2.24	0.168	2.69	0.78	1.62	0.224	1.18	0.575	1.22	-0.469	-0.584	3.15	3.48	2.28	3.16	1.47	3.42
TAGCCTAGGTCATTGGGCCCGTATAGTACGCATC	4.15	3.59	0.962	2.9	0.67	3.84	2.27	2.57	0.517	1.74	1.78	3.02	0.545	-0.654	0.54	1.75	0.165	2	-0.326	3.74
CATACATGGTCAGCTAGGCCAGAGTAGGGACGGC	-0.504	-0.26	-0.736	-0.962	-0.25	-1.12	0.342	-0.789	-0.741	-0.753	-0.304	0.125	0.136	-0.418	-0.795	-0.724	-0.583	-0.808	0.055	0.8
CGTCCGAGGTCAGAGAGGTCAGTGAATGCCGAGT	6.42	5.78	3.42	5.43	0.406	5.62	4.63	5.26	2	4.02	3.24	4.09	-0.171	-0.203	4.74	6.53	12.4	5.71	0.718	5.23
GCGACTGGGGCATCAGCGGGTTACCATAACTTAA	-0.361	-0.573	-0.505	0.433	-0.992	1.11	0.815	0.669	-0.383	0.237	3.43	2.86	-0.728	-1.07	0.437	-0.0944	-0.517	0.346	-0.439	0.729
TATACAGGGTCAAAGGCCACAGTACGAATGTCGA	7.15	6.26	2.88	5.26	2.68	6.52	9.43	8.36	7.28	8.74	2.84	5.48	3.56	1.95	3.1	4.85	0.619	7.09	1.53	4.45
AGTCAAAGTTCAGGACGAGGCAACGTAAAGCACG	3.7	3.55	1.2	1.5	-0.0334	3.22	4.51	4.56	1.57	3.42	-0.129	1.26	0.256	0.437	1.12	1.94	0.989	1.89	0.997	4.37
ACTAGCAGTCCAAGGGTCACTCAAGATTAGTCCG	2.25	2.99	0.313	2.87	-0.249	3.41	3.5	4.58	2.19	4.18	-0.304	1.77	0.198	-0.0845	1.69	3.03	0.168	3.39	-0.132	3.35
TCTATTAGTTGAAGGGCAACAGACGAGTCCGTTT	0.85	0.613	0.367	0.805	0.326	0.993	0.441	2.09	3.73	2.9	2.12	0.473	0.759	0.516	1.01	0.991	0.988	0.764	1.52	1.55

Source: the supplement of paper PMC6555819
